# Screening results: PubChem, National Center for Advancing Translational Sciences (NCATS)
# Pf Dd2 growth – inhibitors of Plasmodium falciparum Dd2 growth. P. falciparum Dd2 growth, SYBR Green, 72 h. 120,000 compounds, 4.3% hits. AID 1347417. Potency, µM (series often up to 28.9 µM), for inactives: top-dose activity, negative = inhibition, usual class: inhibitors; active = well fitted inhibition curve with a large enough effect;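 also: plate controls were DMSO vehicle for no effect and reference drug for full effect; nearly all actives have a fitted effect of over 65% in size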
#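 Infected erythrocytes (Dd2, 0.3% parasitemia, 2.5% hematocrit final) are added to compound in RPMI-1640/Albumax II medium, grown 72 h at 37C in low oxygen, then lysed with saponin/Triton-X containing SYBR Green and read by fluorescence.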
# * hit, by the source's call; i = inactive; [ ] = another dose, or the depositor's remark. This excerpt belongs to a sample that is enriched for hits. Potency is read from the fitted curve at half-maximal effect.
SMILES,Pf Dd2 growth
CCC1(N2CCN(C(=O)C3COc4ccccc4O3)CC2)CCN(C(=O)NC)C1 (stereo not given),-4.5%
COCCNC(=O)c1ccc(OC2CCN(Cc3cccc4c3OCO4)CC2)c(Cl)c1,7.08µM*
Cc1ccc(-c2noc(CSc3nnc(Cc4ccccc4)n3-c3cccc(C)c3)n2)cc1,9.5%
Cc1ccc(-c2ccc3nnc(CNC(=O)CNC(=O)c4ccccc4)n3n2)cc1,i
CCN(C(=O)c1cc2c(=O)oc3ccc(C)cc3c2s1)c1cc(OC)ccc1OC,1.2%
COc1ccccc1N1CCN(C(CNC(=O)C(=O)NCc2cccnc2)c2cccnc2)CC1 (stereo not given),-4.4%
Cc1ccc(CC(=O)N2CCC[C@H]2c2nc(-c3ccccc3Cl)no2)cc1,i
COc1ccc2nc(N(Cc3cccnc3)C(=O)C3COc4ccccc4O3)sc2c1 (stereo not given),i
Cc1ccc(CN2CCN(C(=O)C3CCCN(C(=O)c4ccccc4)CCC(=O)NCC3)CC2)cc1 (stereo not given),-9.9%
COCCN1C(=O)c2ccccc2C(C(=O)Nc2nnc(C)s2)C12CCCCC2 (stereo not given),-15.7%
COC(=O)c1ccc(NC(=O)C(C)Sc2nc(=O)cc(N)n2CCc2ccccc2)cc1 (stereo not given),11.2µM*
COc1ccc(-c2cc(C(F)(F)F)n3nc(C(=O)Nc4cccc(Cl)c4C)cc3n2)cc1,39.1%
O=C(Cc1ccc(F)cc1)N1CCC[C@H]1c1nc(-c2ccc(F)cc2)no1,i
O=C(c1ccc2c(c1)N(Cc1ccccc1)C(=O)c1ccccc1S2(=O)=O)N1CCc2ccccc21,11.2µM*
CCOc1ccc(-c2cccc(NS(=O)(=O)c3ccc(C)s3)c2)nn1,-10.2%
CCc1cccc(-n2nnnc2N2CCN(C(=O)Nc3ccc(C)c(Cl)c3)CC2)c1,-23.0%
CC1(c2ccccc2)N(Cc2ccccc2C#N)C(=O)OC12CCN(C(=O)Cc1ccccn1)CC2 (stereo not given),i
Cc1ccc(-n2c(C3CCN(C(=O)c4cc(C)ccc4C)CC3)n[nH]c2=O)cc1,-6.4%
O=C(Nc1ccc(F)cc1F)N[C@H]1C[C@H]2C(=O)NC[C@@H](CCC(=O)N3CCc4ccccc43)N2C1,i
C#CCN(C)C(=O)[C@@H]1CCCN1[C@H](CC(C)C)C(=O)NC,-24.9%[44.1 µM]
CC(C)N1CCC(N2CCN(Cc3cn[nH]c3-c3cccc(F)c3)CC2CCO)CC1 (stereo not given),3.8%
CCC(=O)N(C1CCOCC1)C1CCN(Cc2cc(OC)cc(OC)c2)CC1,7.7%
CC(C)Cn1c(CNC(=O)OC(C)(C)C)nc2cccnc21,11.2%
CCCCN(C)CCNC(=O)Cn1ncc2c([nH]c3ccccc32)c1=O,-3.9%
Cc1ccc(C2(c3noc(CN(C)Cc4ccc(C)o4)n3)CCCC2)cc1,-28.2%
SMILES,Pf Dd2 growth
COc1ccc(C(=O)Nc2nc3c(s2)C[C@@H]2[C@](C)(CO)[C@H](O)CC[C@@]2(C)[C@@H]3CC(=O)NCCNC(C)=O)cc1,i
CC(O)CN1CC2(CCC1=O)CCN(CCCn1ccnc1)CC2 (stereo not given),-0.2%
CCC[C@H]1CN(S(=O)(=O)c2cnn(CCC)c2)C[C@@H]1N,11.2µM*
Cc1nc(CN2CCN(C(=O)[C@H]3CC[C@@H](N)C3)CC2)cs1,22.3%
COC(=O)[C@@H](Cc1cccnc1)NC(=O)[C@@H]1CN(C(=O)c2cccc(F)c2)CCN1C(=O)c1cccs1,-1.5%
Cc1ccc(CN2CCN(C(=O)c3ccc4c(c3)C(O)CCCCCN4C)CC2)cc1 (stereo not given),12.6µM*
COCCNC(=O)c1cc(-c2ccc(OC)cc2)nc2c1c(C1CCNC1)nn2C (stereo not given),-27.6%
COc1ccccc1CC(=O)N1CCCc2ncc(C(=O)N(C)c3ccccc3)cc21,-3.5%[44.1 µM]
O=C(NC1C[C@H]2CC[C@@H](C1)N2C(=O)c1ccc(C(F)(F)F)cc1)c1ccncc1 (stereo not given in full),-21.1%
CCNC(=O)c1cccnc1OC1CCN(C(=O)c2cccc(Cl)c2)C1 (stereo not given),17.5%
COc1ccc(C(C)=O)cc1CSc1nc(NCc2ccc(Cl)cc2)c2ccccc2n1,i
CN(C)CCNC(=O)Cn1nc(N2CCN(c3ccccc3)CC2)ccc1=O,51.3%
COc1cccc(Nc2csc(CN3CCCC(C)(NC(C)=O)C3)c2)c1 (stereo not given),7.94µM*
CCCCc1ncc(-c2nccn2C2CCNC2)[nH]1 (stereo not given),9.6%
CC(C)NC(=O)C[C@@H]1c2nc(NC(=O)c3ccc(F)cc3)sc2C[C@@H]2[C@](C)(CO)[C@H](O)CC[C@]21C,i
COc1ccccc1CNC(=O)c1cc2cn(C3CC3)cc2s1,i
COc1ccc(/C=C/c2ccc3c(c2)C(=O)N2C[C@@H](NC(=O)CC(C)(C)CC(=O)O)C[C@H]2C(=O)N3)cc1,14.1µM*
CCC(=O)N1Cc2ccccc2OC2(CCN(C)CC2)C1,i
O=C(NCc1ccccc1F)N1C[C@@H](CN2CCCCC2)[C@@H](CO)C1,-2.0%
O=C(Nc1ccccc1)O[C@@H]1CO[C@H]2[C@@H]1OC[C@@H]2n1nnnc1Sc1ccccc1,-36.9%[44.1 µM]
C#CCOc1ccccc1-c1c(-c2ccccc2)ncn1CCCO,-24.2%
CCN1c2cc(C(=O)Nc3ccc(Cl)c(Cl)c3)ccc2C(=O)N2CCCCC21 (stereo not given),-8.1%
O=C(c1ccccc1F)N1CCC(O)(c2csc(CN3CCc4ccccc4C3)n2)CC1,3.16µM*
Cc1cc(C(=O)N2CCCC(c3nn(C)c(=O)n3-c3ccccc3)C2)no1 (stereo not given),-6.8%
O=C(c1ccccn1)N1CCC(Oc2ccc(-c3noc(-c4ccccc4)n3)cc2)C1 (stereo not given),i[5.79 µM]
SMILES,Pf Dd2 growth
Cc1ccccc1CSc1cn(CC(=O)N2CCCCCC2)c2ccccc12,-25.7%
CCOc1ccc(C(O)Cn2ccn3nc(-c4ccccc4C)cc3c2=O)cc1 (stereo not given),12.6µM*
CNC(=O)N1CCC(OC2CCN(Cc3ccccc3)CC2)CC1,-26.5%
COC(=O)c1cccc(NC(=S)N[C@H]2CO[C@H]3[C@@H]2OC[C@@H]3n2nnnc2Oc2cccc(N3CCOCC3)c2)c1,-6.9%
c1coc(-c2nc3ccncc3[nH]2)c1,-24.1%[44.1 µM]
COCCN1C(=O)c2ccccc2C(C(=O)Nc2ccc3c(c2)OCCO3)C12CCCC2 (stereo not given),-23.0%
COc1ccc2[nH]c3c(c2c1)CCN(C)C31CCN(C(=O)c2ccccc2F)CC1,-17.4%
COc1cc(C2CC(=O)c3c([nH]c(C(=O)OC4CCCC4)c3C)C2)cc(OC)c1OC (stereo not given),5.62µM*
O=C(NCCCN1CCCCCC1)c1ccc2c(c1)sc1nc(-c3ccccc3)cn12,10µM*
Cc1nnc(-c2cc(-c3cccc([S+](C)(=O)[O-])c3)ccn2)n1CCc1ccccc1,i
CC(C)CCN(C)Cc1ccc(-c2ccccc2)cc1,8.91µM*
O=C(Cn1nc2c(cc1=O)CCCC2)NCCCc1nc2ccccc2[nH]1,4.6%
CC1CCN(C(=O)CSc2nc(-c3ccc(C(C)C)cc3)no2)CC1,0.891µM*
CCn1ncc(NC(=O)Cn2ncc3cc(-c4cccc(C#N)c4)ccc32)n1,-16.2%
CCCNC(=O)C1COC2(CCN(C(=O)CC)CC2)N1C(=O)c1cccc(OC)c1 (stereo not given),1.5%
O=C(NCCCc1ccccc1)C1CN(Cc2ccccc2)C(=O)N1 (stereo not given),6.9%[44.1 µM]
